{"source": "PubChem BioAssay", "note": "Unmarked numbers belong to inactive results. How the calls were made is not given here.", "data": [{"system": "Aerobactin synthetase IucA (Klebsiella pneumoniae hvKP1)", "test": "Biochemical IucA enzyme inhibition primary screen of the Spectrum library (AID 1346200);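 further: 100% = wells without compound and 0% = wells lacking enzyme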", "conditions": "malachite green pyrophosphate, A620, at 8 µM, stronger effect = lower value", "units": {"activity remaining": "%"}, "values": [{"smiles": "CO/N=C(/C(=O)NC1C(=O)N2C(C(=O)OC(C)OC(C)=O)=C(COC(N)=O)CSC12)c1ccco1", "note": "(stereo not drawn)", "activity remaining": 114}, {"smiles": "C=C1C2CC[C@@]3(C)[C@H](c4ccoc4)OC(=O)C[C@]13O[C@H]1CC(O)C(C)(C)C(CC(=O)OC)[C@@]21C", "note": "(stereo partly drawn)", "activity remaining": 86.1}, {"smiles": "CC(=O)Oc1cccc(C(=O)O)c1OC(C)=O", "activity remaining": 120}, {"smiles": "Cc1cc(-n2c(=O)[nH]c(=O)n(C)c2=O)ccc1Oc1ccc(SC(F)(F)F)cc1", "activity remaining": 109}, {"smiles": "O=C(O)CCCCCCCCCCCCC1C=CCC1", "note": "(stereo not drawn)", "activity remaining": 118}, {"smiles": "CC(=O)Oc1ccc2c(c1)CCC1C2CC[C@@]2(C)C1C[C@@H](OC(C)=O)[C@@H]2OC(C)=O", "note": "(stereo partly drawn)", "activity remaining": 97.3}, {"smiles": "CC(C)=CCCC(C)[C@@H]1CC[C@]2(C)C3=C(CC[C@@]12C)C1(C)CC[C@H](O)C(C)(C)C1CC3", "note": "(stereo partly drawn)", "activity remaining": 124}, {"smiles": "CC(C)c1ccc2c(c1)CCC1C(C)(C(N)=O)CCCC21C", "note": "(stereo not drawn)", "activity remaining": 103}, {"smiles": "N[C@@H]1[C@@H](O[C@@H]2O[C@H](C(=O)O)[C@@H](O)[C@H](O)[C@H]2O)[C@@H](O)[C@@H](CO)O[C@@H]1O", "activity remaining": 100}, {"smiles": "CC(=O)OC/C=C(\\C)CC/C=C(\\C)CC/C=C(\\C)CC/C=C(\\C)CC/C=C(\\C)CC/C=C(\\C)CC/C=C(\\C)CC/C=C(\\C)CCC=C(C)C", "activity remaining": 120}, {"smiles": "CC(C)=CCC1=C(O)c2ccccc2C(=O)C1=O", "activity remaining": 119}, {"smiles": "C/C=C/CC(C)C(O)C1C(=O)NC(CC)C(=O)N(C)CC(=O)N(C)C(CC(C)C)C(=O)NC(C(C)C)C(=O)N(C)C(CC(C)C)C(=O)NC(C)C(=O)NC(C)C(=O)N(C)C(CC(C)C)C(=O)N(C)C(CC(C)C)C(=O)N(C)C(C(C)C)C(=O)N1C", "note": "(stereo not drawn)", "activity remaining": 113}, {"smiles": "C#C[C@]1(O)CCC2C3CCc4cc(OC)ccc4C3CC[C@@]21C", "note": "(stereo partly drawn)", "activity remaining": 116}, {"smiles": "COC(=O)Nc1nc2ccc(Sc3ccccc3)cc2[nH]1", "activity remaining": 114}, {"smiles": "CCOC(=O)c1ccc(N)cc1", "activity remaining": 113}, {"smiles": "NC(N)=O", "activity remaining": 91.3}, {"smiles": "O=C1c2ccccc2C(=O)c2c1ccc(O)c2O", "activity remaining": 112}, {"smiles": "COc1cccc2c1CCC1=CC(=O)CC[C@@]12C", "activity remaining": 111}]}]}
